High-throughput results from PubChem BioAssay.
ALDH1A1 inh: qHTS Assay for Inhibitors of Aldehyde Dehydrogenase 1 (ALDH1A1). Aldehyde dehydrogenase 1A1 (Homo sapiens), P00352. Purified ALDH1A1, NADH fluorescence, propionaldehyde substrate. Potency, µM (doses to about 75.3 µM), without a hit: at the top dose activity, negative = inhibition, hits mostly inhibitors. 220,000 tested, 7.3% active. AID 1030, 2008;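 also: potency is read from the fitted curve at half-maximal effect; plate controls were no enzyme wells and a reference inhibitor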
Target sequence (P00352 whole entry, looked up): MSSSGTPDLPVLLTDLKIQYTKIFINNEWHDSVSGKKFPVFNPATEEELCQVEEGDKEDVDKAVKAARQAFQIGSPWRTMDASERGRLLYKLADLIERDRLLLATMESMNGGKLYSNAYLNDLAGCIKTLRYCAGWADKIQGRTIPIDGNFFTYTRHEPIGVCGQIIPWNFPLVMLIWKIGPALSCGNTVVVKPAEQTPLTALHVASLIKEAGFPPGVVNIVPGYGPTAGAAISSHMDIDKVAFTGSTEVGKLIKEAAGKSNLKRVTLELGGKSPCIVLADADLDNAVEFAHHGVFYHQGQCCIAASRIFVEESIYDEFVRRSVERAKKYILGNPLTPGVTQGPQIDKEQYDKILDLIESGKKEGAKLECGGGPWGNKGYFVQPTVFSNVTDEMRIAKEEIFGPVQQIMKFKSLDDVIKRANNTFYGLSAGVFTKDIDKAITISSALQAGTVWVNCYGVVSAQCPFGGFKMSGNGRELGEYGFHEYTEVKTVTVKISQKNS
HPGD inh: qHTS Assay for Inhibitors of HPGD (15-Hydroxyprostaglandin Dehydrogenase); 150,000 tested, 4.3% active; Potency, µM, for inactives: at the highest dose activity change, negative = inhibition, most hits filed as inhibitors; AID 894, 2007; 15-hydroxyprostaglandin dehydrogenase [NAD(+)] (Homo sapiens), P15428; purified HPGD, NADH fluorescence kinetic, PGE2 substrate; also: potency is read from the fitted curve at half-maximal effect
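20 nM HPGD preincubated 15 min at room temperature with compound in 50 mM Tris-HCl pH 8, 0.01% Tween 20. Started with 1 mM NAD+ and 30 uM prostaglandin E2; NADH fluorescence (360/450 nm) read 5 times over 30-s intervals, last minus first.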
PNC inhibitor: High Content Assay for Compounds that inhibit the Assembly of the Perinucleolar Compartment; 140,000 tested, 3.1% active; PC3M PTB-GFP, PNC prevalence imaging, 16 h; hits give low values; activity change (PNC), negative = inhibition, % at 10 µM;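 active = readout at or below -70, meaning at least 70% loss of cells showing the perinucleolar compartment, a nuclear body marking cancer cells; inconclusive = readout between -30 and a set limit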;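 also: plate controls were DMSO wells for no effect and camptothecin positive control wells for full effect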
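PC3M cells stably expressing PTB-GFP, 750–1000 cells/well, treated 16 h at 37 °C with compound (23 nl of library stock), in duplicate. After paraformaldehyde fixation and Hoechst stain, imaged at 20x; PNC prevalence scored by image analysis.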
The depositor's hits bear a star; ? = inconclusive; . = no result shown; ! = not active in a repeat; [ ] = dose if it differs, or a comment. A selection: hits, their analogues and other compounds. The true share with any hit is near 11%. Unless noted, calls follow the shape of the dose curve; as a rule, active = well fitted inhibition curve with a large enough effect (not every such curve was filed as active); inconclusive = small, poorly fitted or top-dose-only effect, or another doubt; inactive = no such curve, though single readings can be large or run the other way. Unless noted, % is scaled to controls: 0 for no effect and ±100 for the full control effect.

SMILES	ALDH1A1 inh	HPGD inh	PNC inhibitor
COc1ccc(Cc2nnc(N)s2)cc1	?	28.2µM*	8.9
COc1ccc(NS(=O)(=O)CC23CCC(CC2=O)C3(C)C)cc1 (stereo unspecified)	7.94µM*	-13.6%	-20.5
COc1cc2c(cc1OC)/C(=C/C#N)NC(C)(C)C2	2µM*	-21.2%	?
O=C(CCCNS(=O)(=O)c1cccc2nsnc12)NC1CCCCC1	?	.	-8.1
O=C(N/N=C/c1ccc(Br)s1)c1c[nH]c2ccccc12	-1.2%	-11.6%	?
COCc1[nH]nc2c1C(c1ccc(OC)c(OC)c1)C(C#N)=C(N)O2 (stereo unspecified)	0.5%	-11.2%	3.9
Cc1ccc(C(O)C2=CCCC2=O)cc1 (stereo unspecified)	-6.1%	-4.2%	.
CN(CC(=O)Nc1ccccc1Cl)CC(=O)Nc1ccccc1[N+](=O)[O-]	-7.5%	.	.
CCCCc1ccc(-n2c(Cc3cccs3)n[nH]c2=S)cc1	-9.7%	.	.
Cc1ccc(S(=O)(=O)N2C(=O)C(c3ccccc3)SC2=Nc2ccccc2)cc1 (stereo unspecified)	8.91µM*	10µM*	22.3
COc1cc(-c2noc(CCCC(=O)NCc3ccco3)n2)cc(OC)c1OC	-13.7%	-18.0%	-100.0*
CCOC(=O)N1CCC(NC(=O)CCCN2C(=O)CSc3ncccc32)CC1	-7.4%	1.8%	?
CCOc1ccc(N(C(C)=O)c2nc(C)cc(C)c2C#N)cc1	0.2%	2.1%	-13.7
N#CC(c1ccccc1)N(CCCCl)C(=O)c1ccccc1 (stereo unspecified)	-8.7%	-12.2%	?
Cc1ccccc1NC1=NCC(c2ccc([N+](=O)[O-])cc2)S1 (stereo unspecified)	0.4%	.	.
Cc1nn(CCC(N)=S)c2nc(-c3cccs3)cc(C(F)(F)F)c12	12.6µM*	28.2µM*	?
Cc1ccc(S(=O)(=O)NCC2(c3ccccc3)CCOCC2)cc1	-10.2%	.	.
CCN(CC)S(=O)(=O)c1ccc(-c2csc(C)n2)s1	-12.8%	.	.
COCCn1c(SCC(=O)N2CCCc3ccccc32)nc2cccnc21	3.16µM*	-9.9%	?
Brc1c(OCCOCCn2cncn2)ccc2ccccc12	1.6%	-26.4%	31.5
COC(=O)c1ccc(NC(=O)CN2C(=O)C3C4C=CC(C4)C3C2=O)cc1 (stereo unspecified)	3.1%	20µM*	20.2
Nn1c(=O)c2ccccc2n2c(SCc3ccccc3)nnc12	14.1µM*	-11.2%	?
CC(=O)c1cccc(-n2nnnc2SCC(=O)N2CCCC2)c1	-2.9%	-15.4%	-27.7
CCOc1ccc(S(=O)(=O)N2CCN(C(=S)NCc3ccco3)CC2)cc1	-13.1%	-6.5%	-86.6*
COc1ccc(NC(=O)c2cccc(C(=O)Nc3ccc(OC)cc3)n2)cc1	-1.3%	.	.
SMILES	ALDH1A1 inh	HPGD inh	PNC inhibitor
CCOC(=O)c1c(NC(=O)COc2cccc3c2CCN(CC)C3=O)sc2c1CCC2	6.0%	?	35.5
c1ccc(OCc2nn3c(-c4cccnc4)nnc3s2)cc1	-14.7%	?	10.5
CCC(=O)Nc1ccc(/C(C)=N\NC(=O)c2ccc(OC)cc2)cc1	-9.5%	0.6%	?
O=C(OCC(=O)N1CCc2ccccc21)c1cccnc1Cl	1.4%	-11.2%	24.5
O=C(COC(=O)Cc1ccsc1)NCc1ccc(Cl)cc1	12.2%	28.2µM*	2.8
CCOC(=O)c1cnc(SC)nc1Oc1cccc(NC(=O)c2ccc(Cl)cc2)c1	19.4%	-6.0%	7.3
Cc1ccccc1-c1nc(CN(Cc2c(C)nn(C)c2C)C2CC2)c(C)o1	2.4%	.	.
Cc1cccc(NC(=O)CSc2nc(NS(=O)(=O)c3ccccc3)cc(=O)[nH]2)c1	28.2µM*	.	.
CCOC(=O)CCCNC(=O)N1CCc2nc(COc3ccccc3)c3c(c2C1)CO[C@@H](C)C3	1.8%[13.5 µM]	-2.1%	.
COC(=O)c1cc(OC)c(OC)cc1NC(=O)Cc1cccs1	3.16µM*	.	.
CCOC(=O)c1c(C)nc2sc3c(=O)n(-c4ccc(C(C)=O)cc4)cnc3c2c1-c1ccc(OC)cc1	?	-7.6%	-0.1
Cc1c(C(=O)Nc2ccccc2N2CCOCC2)sc2nc3n(c(=O)c12)CCC3	9.3%	-27.3%	-126.9*
CCOC(=O)c1ccc(NC(=O)Cn2nnc(-c3ccccc3F)n2)cc1	5.0%	-9.2%	12.4
Cc1cc(S(=O)(=O)NCC(C)C)ccc1OCC(=O)NCC1CCCO1 (stereo unspecified)	-0.4%	-5.3%	?
COc1cc(CNn2c(C)n[nH]c2=S)cc(Cl)c1OCc1ccccc1	28.2µM*	15.8µM*	5.0
Cc1nn(-c2ccccc2)c(OC(=O)c2cccs2)c1S(=O)(=O)c1ccc([N+](=O)[O-])cc1	12.6%	-14.6%	?
CCOC(=O)CC(=O)Nc1ccc(C)cc1	6.8%	-8.3%	?
COc1ccc(-n2c(=O)c(CCc3ccccc3)nc3cnc(N4CCN(C)CC4)nc32)cc1	-11.3%	.	.
Cc1ccc(Oc2ccc(OCC(=O)NC(CC(C)C)C(=O)O)cc2)cc1 (stereo unspecified)	6.31µM*	.	.
CC1CCN=C(N)S1 (stereo unspecified)	-3.5%	-24.6%	.
CON(C)c1nc(OCC#N)nc(N(C)C)n1	6.6%	-2.9%	?
CC(=O)Nc1ccc(NC(=O)c2ccc(C3SCC(=O)N3CCc3ccccc3)cc2)cc1 (stereo unspecified)	25.1µM*	-16.8%	-26.3
c1cncc(-c2nc(-n3ccnc3)c3ccccc3n2)c1	6.1%	.	.
Cc1ccc(C)c(N2CC(C(=O)O)CC2=O)c1 (stereo unspecified)	6.5%	.	.
CCOC(=O)C1(CCOc2ccccc2)CCN(Cc2ccc(CO)o2)CC1	-9.4%	.	.
SMILES	ALDH1A1 inh	HPGD inh	PNC inhibitor
Cc1ccccc1NC(=S)NC1(C)CCS(=O)(=O)C1 (stereo unspecified)	-9.4%	-6.7%	-24.6
Cc1nc2sc(C(=O)O)c(N)c2c2c1COC(C)(C)C2	14.1µM*	-12.6%	33.3
N#CCCN/N=C(/Cc1nc2ccccc2[nH]1)c1cccc(Cl)c1	?	-23.3%	-16.0
Cc1ccc(CONC(=O)/N=C/N(C)C)cc1	9.8%	-17.4%	19.7
CC(=O)Nc1ccc(OCC(O)CNC2CCCC2)cc1 (stereo unspecified)	17.8µM*	-9.5%	14.4
CN(c1ccccc1)S(=O)(=O)c1ccc(C(=O)NCC2CCCO2)cc1 (stereo unspecified)	1.6%	-26.1%	-6.8
C=CCN1CCc2c(cc(O)c(O)c2Br)[C@@H](c2ccccc2)C1	-10.8%	-7.4%	.
COc1ccc(NC(=O)Cc2c[nH]c3ccccc23)cc1S(=O)(=O)N1CCOCC1	4.8%	.	.
C=C(C)C(=O)Nc1ccc(OC(F)(F)C(F)F)c(NC(=O)C(=C)C)c1	3.0%	-4.6%	42.6
